Rows were chosen to be rich in hits. Some 4.6% of all compounds tested hit in one or more screens of this group.
TIM10 inh: TIM10 yeast growth inhibition; inhibition, % at 10 µM; hit rate 1.4% among 330,000; AID 463195; S. cerevisiae TIM10 strain growth, BacTiter-Glo luminescence, 24 h;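 active means inhibition of 40% or more at the single tested concentration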;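 further: wild-type TIM10 isogenic control strain grown at permissive 25 °C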
PfHsp90 yeast 2: reduces growth (ATP signal) of yeast expressing P. falciparum Hsp90; S. cerevisiae expressing PfHsp90, BacTiter-Glo ATP, 48 h; yeast lacking PDR1 and PDR3 efflux regulators; inhibition, % at 9.4 µM; hit rate 0.32% among 310,000; AID 504621;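 active means every replicate shows inhibition above about 80%, whatever the replicate mean, limit read from the data; inconclusive means mean inhibition reaches the set limit but some replicate falls short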
V-ATPase pHluor: yeast V-ATPase proton transport regulation by pHLuorin; S. cerevisiae, pHLuorin cytosolic pH fluorescence; response, % at 10 µM; hit rate 0.37% among 350,000; AID 504577; in the data active means response mostly above about 7.3%, no sharp cut-off; inactive means mostly below about 5.4%; further: actives read high
SKKanGAS inh: blocks kanamycin growth of S. pyogenes SKKanGAS strain | BacTiter-Glo, 6 h | inhibition, % at 7.5 µM | hit rate 1.3% among 300,000;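 active means mean replicate score, as percent of positive control median, at least 50; inconclusive means mean below 50 but one replicate at or above 50; inactive means mean and every replicate below 50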;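 further: strain carries kanamycin resistance gene driven by streptokinase promoter and grows in 40 µg/ml kanamycin; loss of luminescence reflects streptokinase promoter inhibition or plain growth inhibition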
tim10-1 inh: growth inhibitors of tim10-1 mutant yeast. AID 463190. inhibition, % at 20 µM. S. cerevisiae tim10-1 ts strain growth, BacTiter-Glo, 24 h. hit rate 2.2% among 330,000;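 active means inhibition of at least 40%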;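 further: mutant grown at 25 °C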
tim23-1 inh: growth inhibitors of tim23-1 mutant yeast; S. cerevisiae tim23-1 growth, BacTiter-Glo luminescence, 24 h; inhibition, % at 20 µM; hit rate 1.3% among 330,000; AID 463212;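 active means growth inhibition of the mutant yeast at or above 50%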;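 further: temperature-sensitive mutant grown at 25 °C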
VATPase regulator: modulates yeast V-ATPase proton transport; shares compounds with V-ATPase pHluor; S. cerevisiae pHLuorin cytosolic pH; response, % at 10 µM; hit rate 2% among 980; AID 602197; in the data active means response above about 24%
Of the large screens only hits and unclear results are named; the others gave an inactive call (follow-up assays come after a bar, where shown).

O=C(NCCc1cccs1)c1ccc(Cl)c(Cl)c1	V-ATPase pHluor 8.8 | VATPase regulator inactive
c1ccc(CCC2CCCCN2Cc2cn[nH]c2-c2cc3ccccc3o2)nc1 (stereo not drawn)	none
COc1ccc(OC)c(N(CC(=O)N2CCN(Cc3ccccc3)CC2)S(C)(=O)=O)c1	none
Cc1ccc(C)c(SCC(=O)OCC(=O)NCCNC(=O)COC(=O)CSc2cc(C)ccc2C)c1	none
O=C1CC(/C=C/c2ccncc2)=Nc2ccccc2N1	none
COC(=O)c1cn(NC(=O)Cc2ccccc2Br)c(=O)c2ccccc12	V-ATPase pHluor 9.1 | VATPase regulator inactive
O=C(Cn1nc(C(=O)O)c2ccccc2c1=O)Nc1ccc(Cl)c(S(=O)(=O)N2CCOCC2)c1	none (no result: SKKanGAS inh)
Cc1ccc(OCc2cc(C(=O)NCC(C)(C)N3CCOCC3)no2)cc1C	V-ATPase pHluor 8.2 | VATPase regulator inactive
COc1ccccc1CNC(=O)c1oc2ccc(S(=O)(=O)N3CCCC3)cc2c1C	V-ATPase pHluor 7.2 | VATPase regulator inactive
CC1=C(C(N)=O)C(c2cccc(O)c2)n2nc(CCCO)nc2N1 (stereo not drawn)	V-ATPase pHluor 7.2 (no result: PfHsp90 yeast 2) | VATPase regulator inactive
Cc1ccc(C(=O)Nc2ccc3cn[nH]c3c2)cc1S(=O)(=O)N1CCCCC1	none (no result: PfHsp90 yeast 2)
CCCCn1c(N)c(N(CC(C)C)C(=O)CC2OC(=O)c3ccccc32)c(=O)[nH]c1=O (stereo not drawn)	V-ATPase pHluor 11 | VATPase regulator inactive
COc1cccc(NC(=O)COC(=O)C2CC3CCCC(C2)C3=O)c1 (stereo not drawn)	none (no result: SKKanGAS inh)
Cc1c(C)n2c3c(cccc13)CC2	V-ATPase pHluor 6.0 | VATPase regulator inactive
CC(C)CNC(C(=O)Nc1ccc([N+](=O)[O-])cc1Br)c1ccccc1 (stereo not drawn)	V-ATPase pHluor 11 | VATPase regulator inactive
COC(=O)c1ccccc1NC(=O)CN1CCCCC1	V-ATPase pHluor 12 | VATPase regulator inactive
CCC(=O)NC(c1ccco1)c1cc(Cl)c2ccccc2c1O (stereo not drawn)	none (no result: SKKanGAS inh)
N#CCc1c(C#N)c(N)nc(N2CCCC(O)C2)c1C#N (stereo not drawn)	V-ATPase pHluor 11 | VATPase regulator inactive
CSc1nc(N)c(NC(=O)c2ccc(Br)o2)c(=O)[nH]1	V-ATPase pHluor 11 | VATPase regulator inactive
CCc1c(C#N)c(=O)[nH]c(=O)n1-c1ccccc1	V-ATPase pHluor 10.0 | VATPase regulator inactive
CCOC(=O)Cn1c(-c2ccccn2)nc2ccccc21	none | VATPase regulator inactive
Cc1c(-n2c(SCC(=O)O)nnc2-c2ccccc2Br)c(=O)n(-c2ccccc2)n1C	V-ATPase pHluor 7.1 | VATPase regulator inactive
CCOc1ccc(S(=O)(=O)N2CCN(C(=O)c3cc(C4CC4)nn3-c3ccccc3)CC2)cc1	none (no result: SKKanGAS inh)
COc1cccc(C(=O)NCC(=O)N2CCN(c3ccc(C(F)(F)F)cn3)CC2)c1	none (no result: PfHsp90 yeast 2, SKKanGAS inh)
NC(=O)CSc1ncc(-c2ccc([N+](=O)[O-])cc2)[nH]1	none
Cc1ccccc1CSCCNC(=O)c1ccccc1	none
CCOc1cc(-c2cc(-c3ccccc3)nc(N)c2C#N)ccc1O	none
O=c1c2ccccc2ncn1-c1ccc(Cl)cc1	none | VATPase regulator inactive
COC(=O)c1ccc(NC(=O)c2snnc2-c2ccccc2)cc1	V-ATPase pHluor 8.2 | VATPase regulator inactive
c1cnc(N2CCSCC2)nc1	V-ATPase pHluor 10 | VATPase regulator inactive
Cc1c(-c2nnc(SCC(=O)O)n2-c2ccccc2Br)nnn1-c1ccccc1	none
O=C(Sc1nnc(-c2ccccc2)o1)N1c2ccccc2Sc2ccccc21	none | VATPase regulator inactive
Cn1c(=O)c2ccccc2n(CC(=O)N2CCCc3ccccc32)c1=O	none
COc1ccc(N)c2c1C(=O)c1ccccc1C2=O	none (no result: TIM10 inh, tim10-1 inh, tim23-1 inh)
COC(=O)Cn1c(=O)c(C)nc2ccccc21	none | VATPase regulator inactive
O=C1CC(NC(=O)C(F)(F)F)=NN1c1ccccc1	none
COCCN(Cc1ccccc1)C(=O)c1c(C)nn(-c2ccccc2)c1C	V-ATPase pHluor 9.2 | VATPase regulator inactive
COC(=O)C1=NN(c2ccccc2)C2(S1)SC(C(C)=O)=C(C)N2c1ccccc1 (stereo not drawn)	none
COc1cc(OC)c(NC(=O)c2sc3ncn(CC(=O)N4CCOCC4)c(=O)c3c2C)cc1Cl	V-ATPase pHluor 6.4 | VATPase regulator inactive
COc1ccc(Nc2c3ccccc3nc3ccccc23)cc1	none
CCN(CC)C1=C(Cl)C(=O)C(Cl)C12OCCO2 (stereo not drawn)	none (no result: PfHsp90 yeast 2)
N#C/C(C(N)=O)=C1/CCc2ccccc2N1	V-ATPase pHluor 13 | VATPase regulator inactive
Cc1nn(-c2ccccc2)nc1CNC(=O)C1CCC1	none
CCOC(=O)c1c(NC(=O)COC(=O)CCNS(=O)(=O)c2ccccc2)sc(C(=O)NC)c1C	V-ATPase pHluor 9.8 (no result: TIM10 inh, SKKanGAS inh, tim10-1 inh, tim23-1 inh) | VATPase regulator inactive
Nc1nc(NCc2ccco2)nc(N2CCCCCC2)c1[N+](=O)[O-]	V-ATPase pHluor 23, SKKanGAS inh inconclusive | VATPase regulator inactive
Cc1ccc(C(=O)OCCc2sc[n+](Cc3ccccc3)c2C)cc1	V-ATPase pHluor 47 | VATPase regulator inactive
O=C1C2CCCCN2C(=O)N1CCN1CCN(c2cccc(Cl)c2)CC1 (stereo not drawn)	V-ATPase pHluor 6.3 (no result: TIM10 inh, SKKanGAS inh, tim10-1 inh, tim23-1 inh) | VATPase regulator inactive
CC(=O)N1CCN(C(=O)CNC(=O)c2ccc(C)s2)CC1	none (no result: TIM10 inh, SKKanGAS inh, tim10-1 inh, tim23-1 inh)
COC(=O)COc1ccc2c(c1)O/C(=C\c1cccc([N+](=O)[O-])c1)C2=O	V-ATPase pHluor 12.7 | VATPase regulator inactive
CCOc1ccc(NC(=O)CN(C)C2=NS(=O)(=O)c3ccccc32)cc1	none (no result: TIM10 inh, PfHsp90 yeast 2, SKKanGAS inh, tim10-1 inh, tim23-1 inh)
O=C(Nc1nnc(-c2ccccc2Cl)o1)c1ccco1	V-ATPase pHluor 11 | VATPase regulator inactive
CCCCn1c(=O)c(C(=O)OCC)c(O)c2ccccc21	V-ATPase pHluor 9.8 | VATPase regulator inactive
CCN(CC)c1c([N+](=O)[O-])c(=O)n(C)c2ccccc12	none
CC(=O)Nc1ccc(C2NC(=O)CCC2[N+](=O)[O-])cc1 (stereo not drawn)	none
CS(=O)(=O)c1ccc(Sc2nc3ccccc3[nH]2)c([N+](=O)[O-])c1	none
CC(=O)Nc1ccc(S(=O)(=O)NNC(=O)COc2ccc(Cl)cc2Cl)cc1	V-ATPase pHluor 13 | VATPase regulator inactive
Cc1[nH]c(C)c(S(=O)(=O)N(Cc2ccccc2)C(C)(C)C)c1C(=O)N1CCCC1	V-ATPase pHluor 10 | VATPase regulator inactive
COc1ccc(Nc2nnc(C)c(=O)[nH]2)c(OC)c1	V-ATPase pHluor 11 | VATPase regulator inactive
O=S(N1CCCCC1)C12CC3CC(CC(C3)C1)C2 (stereo not drawn)	V-ATPase pHluor 14.5 | VATPase regulator inactive
O=[N+]([O-])c1ccc(C2CNC(c3ccccc3)O2)cc1 (stereo not drawn)	V-ATPase pHluor 7.1 | VATPase regulator inactive
C(=NN=Cc1c[nH]c2ccccc12)c1c[nH]c2ccccc12	none (no result: TIM10 inh, PfHsp90 yeast 2, SKKanGAS inh, tim10-1 inh, tim23-1 inh)

Assay outcomes as filed in PubChem BioAssay.
